# High-throughput results deposited in PubChem by Broad Institute.
# Compounds with a hit are over-represented: about 3% of the library has one in this group of screens.
# Wnt bcat act = Wnt/beta-catenin pathway activators, primary screen, cell-based, plate reader, single point | Wnt/beta-catenin reporter cell assay, activator | activation, % at 9.35 µM | 1.2% of 300,000 active; in the data active means activation above about 30%, passing the limit was not always enough; inconclusive means no clear call, values can overlap the other calls;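 further: 0% = neutral control wells and 100% = positive control wells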
# C2C12 statin = suppressors of statin myotoxicity in C2C12 myotubes, primary screen, cell-based, single point, plate reader; C2C12 myotubes + simvastatin, ATP luminescence, 48 h; scaled: DMSO 0, geranylgeraniol control 100; rescue of ATP level, % at 7.49 µM; 0.78% of 330,000 active; AID 602340, 2012;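 active means mean ATP rescue above about 67%, or every replicate alone reaching that limit, limit read from the data, passing the limit was not always enough; inconclusive means no clear call, values can overlap the other calls; inactive means mean under the limit and some replicate under it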;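 further: myotubes were challenged with 10 µM simvastatin during compound exposure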
# MITF TRPM1 HTS = activators of MITF-driven TRPM1 promoter reporter, primary screen, cell-based, SK-MEL-5, luciferase, single point. SK-MEL-5 TRPM1-promoter luciferase, 24 h; % of positive control, neutral wells = 0. activation, % at 12.5 µM. 0.75% of 300,000 active. AID 588334, 2011;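 active means mean activation of at least 80% with every replicate also reaching 80%; inconclusive means mean reaches 80% but some replicate falls short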;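 further: 0% = neutral control wells and 100% = parthenolide positive control wells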
# esBAF inh = Bmi1 luciferase reporter increase in mESCs, primary screen, esBAF inhibitor project, mouse ES cells, Bmi1 luciferase knock-in, single point; 24 h; 100% = twice the neutral-well signal; reporter increase, % at 12.5 µM; 2% of 350,000 active; AID 602393, 2012; in the data active means activation above about 40%; inconclusive means no clear call, values can overlap the other calls;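 further: 0% = median of the plate's neutral control wells and 100% = double that signal; a rise in the Bmi1 reporter signal indicates esBAF inhibition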
# * marks the source's active call; other numbers are inactive results; ? = inconclusive; . = no result shown.
SMILES,Wnt bcat act,C2C12 statin,MITF TRPM1 HTS,esBAF inh
COc1ccc(-c2cn(-c3ccccc3)nc2CO)cc1,11,-16,58,39
Cn1c2c(c(=O)n(C)c1=O)C(CC(=O)Nc1ccccc1)C(=O)N2 (stereo unspecified),0,133*,4,-3
N#C/C(=C\c1ccc2c(c1)OCCO2)C(=O)Nc1ccc(C(=O)O)cc1,15,2,23,61*
NNC(=O)CN1C(c2ccccc2)=Nc2ccc(Br)cc2C1c1ccccc1 (stereo unspecified),3,.,-1,.
C[C@@H]1CN([C@@H](C)CO)C(=O)c2cc(-c3ccc(C#N)cc3)cnc2O[C@@H]1CN(C)C(=O)Nc1ccc(F)cc1,.,0,.,-4
CC(C)NC(=O)N(C)C[C@H]1Oc2cc(C#C[C@@H](C)O)ccc2S(=O)(=O)N([C@H](C)CO)C[C@@H]1C,.,8,.,3
COc1ccc(NC(=O)C2Cc3cccc(OC)c3O/C2=N\O)cc1 (stereo unspecified),15,-6,-1,5
O=C(CN1CCCCC1)Nc1nc(-c2ccccc2)cs1,9,-2,36,55*
Cc1ccc(NC(=S)N2CCN(C(=O)C3CCCO3)CC2)c(C)c1 (stereo unspecified),-2,100*,-8,-1
Nn1c(Cc2ccccc2)nc2ccccc2c1=O,2,-2,-12,-9
COC(=O)c1cc(S(=O)(=O)NCCc2ccccc2)c[nH]1,0,120*,-2,-5
C[C@@H]1CN([C@H](C)CO)C(=O)c2cc(NC(=O)CCN3CCOCC3)ccc2O[C@H]1CN(C)S(=O)(=O)c1cccs1,.,-27,.,2
O=C(NCCc1ccccc1)c1ccccc1C(=O)NCCc1ccccc1,13,-3,.,23
CN(C)S(=O)(=O)Oc1ccsc1C(=O)Nc1cccc(Cl)c1,-4,1,5,6
N#Cc1c(-c2ccccc2)ccnc1Oc1ccccc1,.,-13,47,49*
CO[C@H]1CN(C)C(=O)c2ccc(NS(=O)(=O)c3ccccc3F)cc2OC[C@@H](C)NC[C@H]1C,.,-1,.,-4
O=C(Nc1ccc(F)cc1)c1cc(-c2ccccc2)no1,35*,.,24,.
C[C@H](CO)N1C[C@H](C)[C@H](CN(C)S(=O)(=O)c2ccccc2)OCCCC[C@H](C)Oc2ccc(NS(C)(=O)=O)cc2C1=O,.,?,.,6
COc1ccc(-c2nc3ccccc3n2OCC(=O)O)cc1,16,1,21,25
OC(c1ccc(Cl)c(Cl)c1)c1ncc(-c2ccc(Cl)cc2)[nH]1 (stereo unspecified),1,-359,.,-10
C[C@@H]1CCCCO[C@@H](CN(C)Cc2ccc(C(=O)O)cc2)[C@H](C)CN([C@H](C)CO)C(=O)c2cc(NS(=O)(=O)c3ccccc3)ccc2O1,.,-7,.,2
CC(=O)N(C)c1ccc(C(O)(C(F)(F)F)C(F)(F)F)cc1,0,.,1,.
O=c1c2ccccc2nc(N/N=C/c2ccc(O)cc2)n1O,.,6,38,47*
Cc1ccc(C2C(C(=O)c3cccs3)=C(O)C(=O)N2c2cccc(C)n2)cc1 (stereo unspecified),34*,.,.,.
Cc1cc(C(=O)Nc2cccc3c2O[C@H](CN(C)C(=O)Nc2c(C)noc2C)[C@@H](C)CN([C@@H](C)CO)C3=O)n(C)n1,.,35,.,-6
SMILES,Wnt bcat act,C2C12 statin,MITF TRPM1 HTS,esBAF inh
COc1ccc(NC(=O)Nc2ccc3c(c2)[C@@H]2C[C@@H](CC(=O)NCC4CC4)O[C@@H](CO)[C@@H]2O3)cc1,.,-4,.,-1
CN(c1ccc(C(=O)NCc2ccco2)cc1)S(C)(=O)=O,-2,107*,4,-1
Cc1cccc(C)c1OCc1cc(C(=O)N2CC3C[C@@H]4CC2C[C@H](C3)C4)no1,36*,-1,115*,82*
C[C@H](CO)N1C[C@H](C)[C@H](CN(C)Cc2ccncc2)OCCCC[C@H](C)Oc2ccc(NC(=O)Nc3cccc4ccccc34)cc2C1=O,.,.,.,2
O=C(O)C1=C[C@H](c2ccc3c(c2)OCO3)C[C@H](OCCCCO)O1,-2,7,-4,-7
C=CCSC1=NNC(c2ccc(C(C)(C)C)cc2)=NN1,12,-61,66,63*
CC(C)(C)N=Cc1cc(-c2ccccc2)sc1O,63*,-11,.,74*
CN(C)/C=N/c1sc2c(c1C#N)CCCCC2,7,2,72,54*
C[C@@H]1CCCCO[C@@H](CN(C)C(=O)C2CCCCC2)[C@@H](C)CN([C@@H](C)CO)C(=O)c2cc(NS(=O)(=O)c3ccc(F)cc3)ccc2O1,.,.,.,1
CS(=O)(=O)N1CCCCC1c1cc(C(=O)Nc2cccc(C#N)c2)no1 (stereo unspecified),-1,1,.,11
Cc1cccc(N2CCN(C(=O)c3ccc4nc(N5CCCCC5)sc4c3)CC2)c1C,11,5,35,61*
C[C@H]1CN([C@@H](C)CO)C(=O)c2cc(NC(=O)Cc3cn(C)c4ccccc34)ccc2O[C@H]1CN(C)Cc1ccc(C(=O)Nc2ccccc2N)cc1,.,86*,.,-20
Cc1ccc(S(=O)(=O)Nc2ccc3c(c2)CC(=O)N([C@H](C)CO)C[C@H](C)[C@H](CN(C)C(=O)Nc2ccc(F)cc2)O3)cc1,.,19,.,3
CC(C)NC(=O)N(C)C[C@@H]1Oc2ncc(C#CC3CC3)cc2C(=O)N([C@H](C)CO)C[C@H]1C,.,-4,.,-4
Cc1nnsc1C(=O)NNS(=O)(=O)c1cc(C(F)(F)F)cc(C(F)(F)F)c1,0,5,.,-2
O=C(OCC(=O)c1c[nH]c2ccccc12)C1=COCCO1,43*,-3,33,64*
Clc1cccc(Cl)c1CSc1cc2c(nn1)-c1ccccc1CC2,30,9,59,17
CO[C@@H]1CN(C)C(=O)c2ccc(NC(=O)NC(C)C)cc2OC[C@@H](C)N(C(=O)CN(C)C)C[C@H]1C,.,0,.,-1
O=C(CSCc1ccccc1Cl)Nc1ccc2c(c1)OCCO2,-5,-2,135*,-24
c1ccc(Cc2nc(-c3ccccn3)no2)cc1,23,3,64,26
O=C(Nc1ccc(F)cc1)N[C@H]1C=C[C@H](CC(=O)N2CCOCC2)O[C@H]1CO,.,-5,.,-7
Clc1ccc(-c2nnc(-c3ccccc3)o2)c(Cl)c1,39*,-5,.,-37
CC1CCC(NC(=O)c2ccc3c(c2)OCO3)CC1 (stereo unspecified),24,-3,2,-35
c1ccc(-c2ccc3sccc3n2)cc1,48*,.,116*,.
CN(C)/C=C1\N=C(c2ccc(Cl)cc2Cl)OC1=O,10,0,57,?
SMILES,Wnt bcat act,C2C12 statin,MITF TRPM1 HTS,esBAF inh
COc1ccc2c(c1OC)C(=O)N(c1ccccn1)C2,.,101*,34,23
CN1[C@@H]2Cn3c(ccc(-c4ccccc4)c3=O)[C@H]1[C@@H](C(=O)NCCCN1CCOCC1)[C@@H]2CO,.,-4,.,-4
Nc1[nH]n(-c2ccccc2)c(=O)c1N=Nc1ccccc1[N+](=O)[O-],61*,.,128*,.
Cc1noc(C)c1S(=O)(=O)N(C)C[C@@H]1OCCCC[C@H](C)Oc2ccc(N(C)C)cc2C(=O)N([C@H](C)CO)C[C@@H]1C,.,47,.,-1
CCCNC(=O)C[C@@H]1C[C@@H]2c3cc(NS(=O)(=O)c4ccc(OC)cc4)ccc3O[C@@H]2[C@H](CO)O1,.,-2,.,0
O=C(/C=C/c1ccccc1)Nc1cccnc1Oc1ccccc1F,-4,94*,20,31
CC(C)n1c(/C=C/c2ccccc2)nc2ccccc21,21,-3,53,51*
